Laboratory results as given in the supplement of paper PMC13380429.

System: Vero E6 infected with SARS-CoV-2
Assay: inhibition of SARS-CoV-2 cytopathic effect; higher = more antiviral protection, active = above 15
Conditions: 48 h

Measured: inhibition of SARS-CoV-2 cytopathic effect

COc1ccc2ccc(=O)oc2c1CC=C(C)C [osthol]
inactive: 1 nM 2.39% | 8.33 nM 6.22% | 100 nM 1.91% | 833.33 nM 3.87% | 10000 nM 2.49%

CCC(COC(=O)c1cc(OC)c(OC)c(OC)c1)(c1ccccc1)N(C)C (stereo not given) [trimebutine]
inactive: 1 nM -4.71% | 8.33 nM -2.14% | 100 nM -2.65% | 833.33 nM -0.31% | 10000 nM 2.51%

CCC[C@H](NC(=O)[C@@H]1[C@H]2CCC[C@H]2CN1C(=O)[C@@H](NC(=O)[C@@H](NC(=O)c1cnccn1)C1CCCCC1)C(C)(C)C)C(=O)C(=O)NC1CC1 [telaprevir]
inactive: 1 nM 0.02% | 8.33 nM -0.75% | 100 nM 0.71% | 833.33 nM 5.12% | 10000 nM -2.66%

CO/N=C(\C(=O)N[C@@H]1C(=O)N2C(C(=O)O)=CCS[C@H]12)c1csc(N)n1 [ceftizoxim]
inactive: 1 nM -1.24% | 8.33 nM -13.2% | 100 nM -0.8% | 833.33 nM 0.85% | 10000 nM 0.82%

CN1Cc2c(N)cccc2C(c2ccccc2)C1 (stereo not given) [nomifensine]
inactive: 1 nM 0.22% | 8.33 nM 1.01% | 100 nM 2.41% | 833.33 nM 1.13% | 10000 nM 0.73%

O=C(/C=C\n1cnc(-c2cc(C(F)(F)F)cc(C(F)(F)F)c2)n1)NNc1cnccn1 [selinexor]
inactive: 1 nM -0.07% | 8.33 nM -3.07% | 100 nM -7.87% | 833.33 nM -8.61% | 10000 nM -8.85%

Cc1cccc(C)c1NC1=NCCCS1 [xylazine]
inactive: 1 nM 1.43% | 8.33 nM 1.2% | 100 nM 1.06% | 833.33 nM -1.24% | 10000 nM -0.19%

CCS(=O)(=O)CCn1c([N+](=O)[O-])cnc1C [tinidazole]
inactive: 1 nM -3.22% | 8.33 nM -2.91% | 100 nM 1.02% | 833.33 nM 4.13% | 10000 nM -0.87%

CCN(CC)C(C)C(=O)c1ccccc1 (stereo not given) [amfepramone]
inactive: 1 nM -1.18% | 8.33 nM 1.39% | 100 nM -1.99% | 833.33 nM 1.34% | 10000 nM -0.09%

CC(=O)[C@H]1CC[C@H]2[C@@H]3C[C@H](C)C4=CC(=O)CC[C@]4(C)[C@H]3[C@@H](O)C[C@]12C [medrysone]
inactive: 1 nM -0.04% | 8.33 nM 1.55% | 100 nM -1.22% | 833.33 nM 0.73% | 10000 nM 3.22%

Cn1c(COP(=O)(NCCBr)NCCBr)cnc1[N+](=O)[O-]
inactive: 1 nM -3.18% | 8.33 nM -1.04% | 100 nM 0.12% | 833.33 nM -0.54% | 10000 nM -3.06%

Nc1ccc(S(=O)(=O)Nc2cnc3ccccc3n2)cc1 [sulfaquinoxaline]
inactive: 1 nM -0.58% | 8.33 nM 1.74% | 100 nM -1.77% | 833.33 nM -2.18% | 10000 nM 1.39%

c1cc(Cc2cnc[nH]2)ccn1 [immethridine]
inactive: 1 nM 0.32% | 8.33 nM 2.15% | 100 nM 0.76% | 833.33 nM 4.67% | 10000 nM 1.99%

CCCCc1ncc(/C=C(\Cc2cccs2)C(=O)O)n1Cc1ccc(C(=O)O)cc1 [eprosartan]
inactive: 1 nM -1.35% | 8.33 nM -0.99% | 100 nM -0.35% | 833.33 nM -0.6% | 10000 nM 2.22%

Cc1cnc(C(=O)O)c[n+]1[O-] [acipimox]
inactive: 1 nM -1.88% | 8.33 nM -0.46% | 100 nM -1.4% | 833.33 nM -2.17% | 10000 nM -1.06%

CC(O)CC(=O)O (stereo not drawn) [beta-hydroxybutyrate]
inactive: 1 nM 7.02% | 8.33 nM 2.5% | 100 nM -2.77% | 833.33 nM -2.16% | 10000 nM -1.85%

CC1(c2ccccc2)OC(C(=O)O)=CC1=O (stereo not given) [acifran]
inactive: 1 nM 0.88% | 8.33 nM 4.17% | 100 nM 2.12% | 833.33 nM -3.24% | 10000 nM 2.64%

c1ccc2c(c1)CCCC2C1=NCCN1 (stereo not given) [tetrahydrozoline]
inactive: 1 nM 0.31% | 8.33 nM -1.09% | 100 nM 2.06% | 833.33 nM 1.39% | 10000 nM 0.27%

C[C@]12CCC(=O)C=C1C=C[C@@H]1[C@@H]2CC[C@@]2(C)[C@H]1CC[C@@]21CCC(=O)O1 [canrenone]
inactive: 1 nM -1.44% | 8.33 nM -1.41% | 100 nM -2.85% | 833.33 nM -2.53% | 10000 nM 6.34%

NCCC[C@H](N)C(=O)O [ornithine]
inactive: 1 nM -1.52% | 8.33 nM -1.05% | 100 nM -1.8% | 833.33 nM -2.37% | 10000 nM 2.35%

COc1cc2c(cc1OC(C)C)[C@H](c1ccc(Cl)cc1)N(c1ccc(N(C)C[C@H]3CC[C@H](N4CCN(C)C(=O)C4)CC3)cc1)C(=O)C2
inactive: 1 nM -0.21% | 8.33 nM 1.25% | 100 nM 2.45% | 833.33 nM 2.4% | 10000 nM 2.39%

CC1(C)Oc2ccc(C#N)cc2[C@H](N(Cc2ncc[nH]2)c2ccc(Cl)cc2)[C@H]1O
inactive: 1 nM 0.45% | 8.33 nM -1.34% | 100 nM 1.85% | 833.33 nM 2.7% | 10000 nM -1.77%

CCN(CCCOc1ccc2c(Nc3cc(CC(=O)Nc4cccc(F)c4)[nH]n3)ncnc2c1)CCOP(=O)(O)O [barasertib]
inactive: 1 nM -0.38% | 8.33 nM 0.9% | 100 nM -1.02% | 833.33 nM -2.03% | 10000 nM -4.38%

O=C(c1cncc(Br)c1)N1CCC(N2CCCC2)CC1
inactive: 1 nM -1.15% | 8.33 nM -2.01% | 100 nM -1.71% | 833.33 nM -4.94% | 10000 nM 0.82%

C=C(C)CN1CC[C@]23c4c5ccc(O)c4O[C@H]2c2[nH]c4ccccc4c2C[C@@]3(O)C1C5
inactive: 1 nM 1.25% | 8.33 nM -1.87% | 100 nM 0.33% | 833.33 nM 0.21% | 10000 nM 1.05%

Clc1cccc(N2CCNCC2)c1
inactive: 1 nM -1.68% | 8.33 nM -2.45% | 100 nM -0.72% | 833.33 nM -3.2% | 10000 nM -2.99%

CN1CCN(C(c2ccccc2)c2ccccc2)CC1 [cyclizine]
inactive: 1 nM -1.86% | 8.33 nM -1.86% | 100 nM -1.97% | 833.33 nM -0.45% | 10000 nM 0.42%

C/C=C1/[C@H](O[C@@H]2O[C@H](CO)[C@@H](O)[C@H](O)[C@H]2O)OC=C(C(=O)OC)[C@H]1CC(=O)OCCc1ccc(O)c(O)c1 [oleuropein]
inactive: 1 nM 0.9% | 8.33 nM -0.2% | 100 nM -0.09% | 833.33 nM 0.43% | 10000 nM 0.52%

CC(C)(O)CC(=O)O [beta-hydroxy-beta-methylbutyrate]
inactive: 1 nM 3.1% | 8.33 nM -2.04% | 100 nM -6.91% | 833.33 nM -3.9% | 10000 nM -3.42%

O=C(COc1ccc(Cl)cc1)N1CCN(Cc2ccc3c(c2)OCO3)CC1 [fipexide]
inactive: 1 nM -0.21% | 8.33 nM 0.95% | 100 nM 1.92% | 833.33 nM 1.62% | 10000 nM 0.49%

COCCOCCOc1ccc(C2=N[C@@](C)(C(=O)O)CS2)c(O)c1
inactive: 1 nM -1.16% | 8.33 nM 1.76% | 100 nM 1.19% | 833.33 nM 1.75% | 10000 nM 2.16%

COC(=O)/C=C/C(=O)N[C@@H]1CC[C@@]2(O)[C@H]3Cc4ccc(O)c5c4[C@@]2(CCN3CC2CC2)[C@H]1O5 [beta-funaltrexamine]
inactive: 1 nM -1.34% | 8.33 nM 1.21% | 100 nM -0.8% | 833.33 nM 1.68% | 10000 nM 6.01%

C=C1CCN([C@H](C)[C@](O)(Cn2cncn2)c2ccc(F)cc2F)CC1 [efinaconazole]
inactive: 1 nM -0.21% | 8.33 nM 1.69% | 100 nM 0.85% | 833.33 nM 0.56% | 10000 nM 2.84%

O=C1c2ccccc2C(=O)C1c1ccccc1 [phenindione]
inactive: 1 nM -1.88% | 8.33 nM -1.11% | 100 nM -1.06% | 833.33 nM -1.97% | 10000 nM -3.42%

O=C/C=C/c1ccccc1 [cinnamaldehyde]
inactive: 1 nM 1.16% | 8.33 nM 2.28% | 100 nM 1.04% | 833.33 nM 3.28% | 10000 nM 5.38%

CCCC[N+]1(C)[C@@H]2C[C@@H](OC(=O)[C@H](CO)c3ccccc3)C[C@H]1[C@@H]1O[C@@H]12 (stereo not given in full) [butylscopolamine-bromide]
inactive: 1 nM -2.47% | 8.33 nM -2.18% | 100 nM -2.19% | 833.33 nM 0.56% | 10000 nM -1.1%

COc1ccc(-c2cc(=O)c3c(O)c(OC)c(O)cc3o2)cc1OC [eupatilin]
inactive: 1 nM 1.23% | 8.33 nM -0.46% | 100 nM 0.38% | 833.33 nM 1.92% | 10000 nM 2.58%
